# From PubChem
# In the library only some 2.5% were active in any assay of this set; here they are far more common.
# HSF1 inh: HSF1 inhibition; NIH3T3-HGL HSE-luciferase, MG132-induced, luminescence 8 h; hits give low values; activity change, negative = inhibition, % at 7.5 µM (by protocol); 0.77% of 300,000 active; AID 2098;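 active means more than half of replicate wells show activity change below -50%, luminescence cut by over half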;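 further: luciferase reports HSF-1 transcriptional activity via heat shock element; 0% = median of DMSO wells and -100% = zero luminescence signal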
# HSF-1 act: increases HSF-1 driven luciferase reporter signal. NIH3T3-HGL HSF-1 luciferase reporter, MG132, 8 h; 100% = twice DMSO control signal. activation, % at 9 µM. 1.7% of 300,000 active;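 active means mean replicate activation of at least 50% with a set share of replicates each reaching 50%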;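 further: 0% = median of the neutral control wells and 100% = twice that signal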
# GC-B act: GC-B (human) receptor activation | P20594 | HEK293-GC-B cells, CNP EC30, cGMP TR-FRET; 0% at EC30 CNP, 100% saturating CNP | activation, % at 10 µM | 0.11% of 370,000 active | AID 1920062;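 active means activation at 10 µM reaching about 35% in either raw or pattern-adjusted values, limit read from the data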
# Target sequence (P20594 whole entry, looked up): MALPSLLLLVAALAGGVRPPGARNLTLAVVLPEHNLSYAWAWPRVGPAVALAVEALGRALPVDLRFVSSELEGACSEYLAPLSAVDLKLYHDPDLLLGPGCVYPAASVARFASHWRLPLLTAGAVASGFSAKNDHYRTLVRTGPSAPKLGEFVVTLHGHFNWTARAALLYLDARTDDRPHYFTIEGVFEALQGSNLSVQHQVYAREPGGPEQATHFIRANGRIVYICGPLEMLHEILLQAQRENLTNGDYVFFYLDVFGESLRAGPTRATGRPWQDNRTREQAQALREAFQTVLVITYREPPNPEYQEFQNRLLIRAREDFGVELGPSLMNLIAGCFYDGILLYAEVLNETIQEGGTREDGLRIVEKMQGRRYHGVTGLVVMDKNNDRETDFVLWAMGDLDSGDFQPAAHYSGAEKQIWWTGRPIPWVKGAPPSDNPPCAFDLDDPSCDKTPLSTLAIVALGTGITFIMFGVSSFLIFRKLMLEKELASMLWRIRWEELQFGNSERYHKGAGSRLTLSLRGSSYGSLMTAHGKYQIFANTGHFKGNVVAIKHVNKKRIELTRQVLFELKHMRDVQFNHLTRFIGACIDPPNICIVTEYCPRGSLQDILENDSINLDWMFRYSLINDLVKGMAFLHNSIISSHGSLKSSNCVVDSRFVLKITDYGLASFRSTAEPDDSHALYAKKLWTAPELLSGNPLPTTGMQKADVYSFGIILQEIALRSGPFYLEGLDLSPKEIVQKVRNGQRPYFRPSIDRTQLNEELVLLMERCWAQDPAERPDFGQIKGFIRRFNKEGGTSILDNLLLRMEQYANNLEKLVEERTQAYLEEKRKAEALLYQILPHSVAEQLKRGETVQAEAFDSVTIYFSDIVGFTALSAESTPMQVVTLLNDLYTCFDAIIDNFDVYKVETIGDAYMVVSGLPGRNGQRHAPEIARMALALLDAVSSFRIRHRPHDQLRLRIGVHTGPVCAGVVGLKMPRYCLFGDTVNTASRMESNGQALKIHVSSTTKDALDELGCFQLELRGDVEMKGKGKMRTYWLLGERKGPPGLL
# aDG glyco act: increases alpha dystroglycan glycosylation; Pro5-aDG cells, alpha-DG glycosylation AlphaScreen (IIH6); 0% Pro5, 100% B10-LARGE cell signal; activation, % at 10 µM; 0.22% of 360,000 active; AID 624168;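 active means activation of at least 8% versus controls, or a plate z-score of at least 8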;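 further: Pro5 are CHO cells carrying HIG-tagged alpha-DG that lacks glycosylation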
# Dyrk1A ADPGlo: inhibitors of rat Dyrk1A kinase; Q63470; ADP-Glo luminescence, NFATc1 peptide; inhibition, % at 12.5 µM; 0.43% of 310,000 active; in the data active means inhibition above about 50%;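 further: plate controls were vehicle with enzyme for no effect and no enzyme for full effect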
# NPR1 activator: GC-A (human) enzyme activation | P16066 | HEK293 GC-A cells, cGMP TR-FRET, EC30 ANP; 0% at EC30 ANP, 100% saturating ANP | activation, % at 10 µM | 0.14% of 370,000 active | AID 1671463; in the data active means activation above about 40%
# Numbers without * were called inactive; . = not tested or not shown; ! = not active in a repeat.
SMILES,HSF1 inh,HSF-1 act,GC-B act,aDG glyco act,Dyrk1A ADPGlo,NPR1 activator
O=C1SCC(c2ccccc2)=NN1Cc1ccccc1,-59*,-68,6,0,-1,0
O=C(Nc1ccccc1)C1=C(O)CC(c2ccoc2)CC1=Nc1ccccc1 (stereo unspecified),68,86*,-1,0,0,-3
CCn1c(C)nc2cc(C(=O)NNC(=O)c3ccc(C)cc3)ccc21,.,.,1,0,.,-2
CCOCCn1c(=NC(=O)CSCC(=O)Nc2cc(C)on2)sc2cc(OC)ccc21,3,-7,-1,0,-6,1
CC(=O)C1=C(C)NC(=S)NC1c1ccc(F)cc1 (stereo unspecified),.,.,7,.,.,4
Cc1ccc(N2C(=O)[C@@H]3C(C(=O)C(c4ccccc4)c4ccccc4)=NN[C@@H]3C2=O)cc1,17,53*,2,0,-2,-6
COC(=O)Nc1ccc(SCC(=O)c2ccc(Cl)cc2)cc1,72,107*,-3,0,16,-2
COc1cc([C@@H]2c3cc4c(cc3[C@H](O)[C@H]3COC(=O)[C@H]23)OCO4)cc(OC)c1OC,-69*,-74,1,0,8,-5
C[C@@H]1CN([C@@H](C)CO)C(=O)c2cccc(NC(=O)Nc3cccc4ccccc34)c2O[C@H]1CN(C)S(=O)(=O)c1ccc2c(c1)OCCO2,.,.,5,.,.,-5
CCOC(=O)N1CCN(S(=O)(=O)c2ccc(OCC(=O)OC)c(C)c2)CC1,3,4,5,0,4,1
CCC(=O)N1c2ccc(S(=O)(=O)N3CCN(CC)CC3)cc2CC1C (stereo unspecified),-2,2,7,0,-2,-1
CCC(C)Sc1cccc(-c2nc3cc(C)ccn3c2NC2CCCCC2)c1 (stereo unspecified),.,.,3,15*!,7,7
Cc1ccc(NC(=O)c2cccnc2)c([N+](=O)[O-])c1,-45,-58,1,0,3,2
Cc1cccc(NC(=O)CCNC(=O)c2ccco2)c1,3,58*,1,1,5,3
CCCCNc1c(-c2ccc(SC3CCCCC3)c(OC)c2)nc2ccc(Cl)cn12,8,5,-2,0,4,26
O=C(OCC(=O)N1CCOCC1)c1ccccc1Cc1ccccc1,27,74*,1,0,-3,0
COc1ccccc1N1CCN(C(=O)C(CC(C)C)NC(=O)C2CCCCC2)CC1 (stereo unspecified),18,55*,1,0,4,5
CCc1ccc(NC2=NCC(c3ccccc3)S2)cc1 (stereo unspecified),35,56*,1,0,1,5
O=C(CSc1nc(-c2cccs2)cc(C(F)(F)F)n1)NCc1ccccc1,2,-4,1,0,3,0
CC(C)NS(=O)(=O)c1ccc(OCC(=O)NCCC2=CCCCC2)cc1,-1,0,-2,0,-1,-1
O=c1[nH]c(SCc2ccc(Cl)cc2)nc2ccccc12,28,66*,-5,0,-6,-1
Cc1ccc(NS(=O)(=O)c2ccc(OCC(=O)N3CCOCC3)cc2)cc1,-12,-10,-1,0,5,2
COc1cccc(CNC(=O)[C@H]2CCCN2C(=O)[C@H]2CCCN2C(=O)c2ccc(F)c(F)c2)c1,.,.,-3,.,.,6
O=C(Nc1nc2ccccc2[nH]1)c1ccc([N+](=O)[O-])cc1,29,61*,-2,0,-4,-4
CC(=O)c1cccc(NC(=O)CCNC(=O)c2ccccc2Cl)c1,-2,4,5,0,-1,-1
SMILES,HSF1 inh,HSF-1 act,GC-B act,aDG glyco act,Dyrk1A ADPGlo,NPR1 activator
O=C(CNC(=O)c1ccc(OC(F)F)cc1)NCC1CCCO1 (stereo unspecified),-1,-11,-13,0,-6,1
CN(CC(=O)Nc1ccc(N2CCOCC2)cc1)Cc1c(O)ccc2ccccc12,160,198*,-4,0,0,-4
O=C(N/N=C/c1coc2ccccc2c1=O)c1ccc(Cl)cc1,1,-3,-6,0,6,-5
Cc1noc(C(=O)Nc2ccc(F)cc2F)c1Cl,-8,7,3,0,-1,-3
C(#Cc1ccccc1)C[N+]1(CC#Cc2ccccc2)CCCCC1,-10,-13,1,0,-3,-1
S=c1[nH]nc(C2CC2)n1Cc1ccco1,-2,9,0,0,2,3
COc1c(C)cccc1C(=O)Nc1ccc(N2CCOCC2)c(Cl)c1,25,60*,-3,0,1,5
COC(=O)N/N=C/c1ccc(OCCSc2ccc(Cl)cc2)c(OC)c1,11,11,-1,0,-13,3
O=C(OCC(F)(F)F)c1cccc(COc2ccc3ccccc3c2)c1,-62*,-66,1,0,2,-4
O=C(/C=C\c1ccc(-c2ccccc2)o1)c1ccccc1,-19,-28,-4,0,-3,-1
CCC(Sc1nc(C)cc(C)n1)C(=O)NC1=NN=C(c2ccc(C)cc2)CS1 (stereo unspecified),-74*,-71,4,1,-6,7
COc1cc(/C=C/c2ccc3cccc(O)c3n2)cc(Cl)c1OC,68,72*,-6,2.5*,5,0
COCCN(C(=S)Nc1c(C)cccc1C)C(C)c1cccnc1 (stereo unspecified),-52*,-62,8,0,-7,1
CCCCCCOc1ccc(/C=C/C(=O)N2CCOCC2)cc1OC,4,17,0,0,-1,-4
COc1ccccc1C(=O)Nc1cccc(SC)c1,4,17,7,0,14,3
O=C(N/N=C/c1ccc[nH]1)c1ccc(COc2cccc3cccnc23)cc1,-69*,-74,-5,0,12,0
CC(=O)Nc1ccc(-c2ccnc3c2CC(C)(C(=O)NCc2ccncc2)O3)cc1 (stereo unspecified),.,.,-2,1,.,1
Cc1cccc(C)c1NC(=O)CN(C)C(=O)c1cc(S(=O)(=O)N(C)C)ccc1N1CCCC1,-1,-14,-3,0,0,4
CC1(C)c2[nH]c3ccccc3c2C[C@H]2C(=O)N(CCCO)CC(=O)N21,-8,6,-1,0,3,3
CCCCOc1cccc(OCCCC)c1C(=O)Nc1cc(C)on1,15,39,3,0,-3,1
Cc1ccc(C(=O)Nc2nnc(C3CCCCC3)s2)o1,37,68*,-3,0,1,2
CC(=O)C1(O)CCC2C3CC(C)C4=CC(=O)CCC4(C)C3CCC21C (stereo unspecified),.,.,-3,0,.,2
